High-throughput results deposited in PubChem BioAssay by The Scripps Research Institute Molecular Screening Center.
An excerpt weighted towards active compounds, which were near 1.8% of everything screened.
GSTO1 inh: inhibitors of recombinant GSTO1, primary screen, counter-screen for RBBP9 inhibitor project, biochemical, fluorescence polarization; 1.1% of 300,000 active; activity-based probe fluorescence polarization; Glutathione S-transferase omega-1 (Homo sapiens), P78417; inhibition, % at 5.96 µM;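 active = inhibition above the campaign mean inhibition plus 3 SD, cut at about 35% in these data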;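 note: 0% = GSTO1-1 with DMSO and 100% = wells lacking GSTO1-1 enzyme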
LYPLA2 counter: LYPLA2 inhibitors, primary screen, counter-screen for PME1 inhibitor project, biochemical, fluorescence polarization, FP-Rh probe ABPP; AID 2177, 2009; recombinant LYPLA2; inhibition, % at 5.9 µM; Acyl-protein thioesterase 2 (Homo sapiens), O95372; 0.38% of 320,000 active;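 active = inhibition above the screen-wide mean plus 3 SD, limit set per campaign, cut at about 26% in these data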;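 note: 0% = LYPLA2 with DMSO and 100% = wells lacking LYPLA2 enzyme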
LYPLA1 counter: LYPLA1 inhibitors, primary screen, counter-screen for PME1 inhibitor project, biochemical, fluorescence polarization, FP-Rh probe ABPP. Acyl-protein thioesterase 1 (Homo sapiens), O75608. recombinant LYPLA1. inhibition, % at 5.9 µM. 0.16% of 320,000 active. AID 2174, 2009;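 active = inhibition above the mean of all tested compounds plus 3 SD, set per campaign, cut at about 14% in these data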;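 note: inhibitors block serine hydrolase probe labeling of LYPLA1 so polarization falls; 0% = enzyme with DMSO and 100% = wells lacking LYPLA1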
Target sequence (O75608 whole entry, looked up): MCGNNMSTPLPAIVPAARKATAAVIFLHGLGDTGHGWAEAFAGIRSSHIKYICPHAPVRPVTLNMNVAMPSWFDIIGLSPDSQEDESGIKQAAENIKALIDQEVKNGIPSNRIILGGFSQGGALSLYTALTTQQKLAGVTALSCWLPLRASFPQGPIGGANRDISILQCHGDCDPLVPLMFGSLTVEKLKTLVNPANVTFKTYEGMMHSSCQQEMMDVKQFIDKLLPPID
PAD4 FP inh: human PAD4 inhibitors, primary screen, biochemical, fluorescence polarization, 1536-well format. inhibition, % at 6.36 µM. AID 485272, 2010. Protein-arginine deiminase type-4 (Homo sapiens), Q9UM07. 0.41% of 330,000 active. recombinant PAD4, RCA probe fluorescence polarization;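 active = percent inhibition above a cutoff equal to the mean of all tested compounds plus 3 SD, cut at about 15% in these data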;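 note: 0% = PAD4 with RCA probe and DMSO and 100% = probe without PAD4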
PME-1 primary: PME-1 inhibitors via competitive probe labeling, primary screen, biochemical, fluorescence polarization, FP-Rh probe, HTS | Protein phosphatase methylesterase 1 (Homo sapiens), Q9Y570 | recombinant PME-1 | inhibition, % at 5.9 µM | 0.53% of 320,000 active;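 active = inhibition above the campaign mean of all compounds plus 3 SD, cut at about 26% in these data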;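 note: competitive labeling of PME-1 active site by serine hydrolase directed probe; 0% = PME-1 with DMSO and 100% = wells lacking PME-1 enzyme; inhibitors block probe labeling so polarization falls and inhibition rises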
Target sequence (Q9Y570 whole entry, looked up): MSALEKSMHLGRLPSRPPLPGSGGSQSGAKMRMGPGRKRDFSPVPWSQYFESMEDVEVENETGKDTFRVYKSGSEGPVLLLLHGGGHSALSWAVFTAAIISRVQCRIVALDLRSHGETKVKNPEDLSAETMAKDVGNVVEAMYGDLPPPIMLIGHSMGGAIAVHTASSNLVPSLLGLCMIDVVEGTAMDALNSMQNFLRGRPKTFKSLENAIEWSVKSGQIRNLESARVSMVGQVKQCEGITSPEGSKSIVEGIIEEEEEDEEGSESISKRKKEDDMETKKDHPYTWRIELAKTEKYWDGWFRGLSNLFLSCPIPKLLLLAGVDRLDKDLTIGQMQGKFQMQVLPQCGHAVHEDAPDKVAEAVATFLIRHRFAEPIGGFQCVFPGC
Fam108B inh: mouse Fam108B serine hydrolase inhibitors, primary screen, counter-screen for RBBP9 inhibitor project, biochemical, fluorescence polarization. recombinant Fam108B, FP-Rh probe fluorescence polarization. inhibition, % at 9.51 µM. 0.33% of 300,000 active;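 active = inhibition above the screen mean inhibition plus 3 SD, computed separately per campaign, cut at about 18% in these data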;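 note: inhibitors lower polarization as less probe binds the enzyme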
* = called active by the depositor.

Results for Cn1c(=N)n(CC(=O)c2ccc(Br)cc2)c2ccccc21 ?
GSTO1 inh: 12; LYPLA2 counter: 1; LYPLA1 counter: 1; PAD4 FP inh: 1; PME-1 primary: 32*; Fam108B inh: 17

What do the screens show for `N#CCn1c(CCl)nc2ccccc2c1=O`?
GSTO1 inh: 48*; LYPLA2 counter: 4; LYPLA1 counter: 4; PAD4 FP inh: -5; PME-1 primary: -2; Fam108B inh: 3

What do the screens show for `CCc1ccccc1NC(=O)c1ccc([N+](=O)[O-])s1`?
GSTO1 inh: 41*; LYPLA2 counter: -1; LYPLA1 counter: -5; PAD4 FP inh: -6; PME-1 primary: -2; Fam108B inh: 2

How did Cc1[nH]n(-c2ccccc2)c(=O)c1C(C[N+](=O)[O-])c1ccc(F)cc1 (configuration not stated) do in these assays?
GSTO1 inh: 59*; LYPLA2 counter: 0; LYPLA1 counter: 0; PAD4 FP inh: 14; PME-1 primary: 5; Fam108B inh: 0

How did O=C(OCCOCCN=C1NS(=O)(=O)c2ccccc21)c1ccccc1Br do in these assays?
GSTO1 inh: -1; LYPLA2 counter: -1; LYPLA1 counter: 0; PAD4 FP inh: -5; PME-1 primary: 34*; Fam108B inh: -1

Results for CCCCCn1nc(C)c2c(C)cc(=O)[nH]c21 ?
GSTO1 inh: 10; LYPLA2 counter: -3; LYPLA1 counter: 3; PAD4 FP inh: -3; PME-1 primary: -1; Fam108B inh: 3

Results for O=C(OCC#CCSc1nnc(-c2ccncc2)o1)c1cccs1 ?
GSTO1 inh: 37*; LYPLA2 counter: 7; LYPLA1 counter: 2; PAD4 FP inh: -1; PME-1 primary: -2; Fam108B inh: -2

What do the screens show for `CCc1ccc2c(c1)C(=O)C(=O)N2CCS(=O)(=O)c1ccccc1`?
GSTO1 inh: 6; LYPLA2 counter: -5; LYPLA1 counter: 0; PAD4 FP inh: -1; PME-1 primary: 1; Fam108B inh: 3

Results for Cc1ccc(CNC(=O)COc2ccc(C(=O)c3ccc(F)cc3)cc2)cc1 ?
GSTO1 inh: 56*; LYPLA2 counter: 1; LYPLA1 counter: -1; PAD4 FP inh: 6; PME-1 primary: -9; Fam108B inh: 1

How did CCOC(=O)c1ccc2nc(NC(=O)c3ccco3)sc2c1 do in these assays?
GSTO1 inh: -11; LYPLA2 counter: -2; LYPLA1 counter: -1; PAD4 FP inh: 1; PME-1 primary: -12; Fam108B inh: 1

Results for CN(C)c1ccc(C(=O)Nc2nnc(-c3ccc(Cl)cc3)o2)cc1 ?
GSTO1 inh: 36*; LYPLA2 counter: 1; LYPLA1 counter: 5; PAD4 FP inh: 6; PME-1 primary: 5; Fam108B inh: -1

What do the screens show for `O=[N+]([O-])c1c(Nc2ccc(O)cc2)cc(N2CCOCC2)c2nonc12`?
GSTO1 inh: -4; LYPLA2 counter: 4; LYPLA1 counter: 2; PAD4 FP inh: 4; PME-1 primary: -1; Fam108B inh: 5

How did CN(C)S(=O)(=O)c1cccc(NC(=S)NNC(=O)c2cc3ccccc3cc2O)c1 do in these assays?
LYPLA2 counter: -3; LYPLA1 counter: -8; PAD4 FP inh: -2; PME-1 primary: 27*

How did Cc1cc(C)c(NC(=O)COC(=O)c2ccc([N+](=O)[O-])s2)c(C)c1 do in these assays?
GSTO1 inh: 6; LYPLA2 counter: -3; LYPLA1 counter: -4; PAD4 FP inh: -8; PME-1 primary: -8; Fam108B inh: 3

Results for CC(=O)c1ccc(N2CCN(C(=S)Nc3ccc(Oc4ccccc4)cc3)CC2)cc1 ?
GSTO1 inh: 4; LYPLA2 counter: 32*; LYPLA1 counter: 5; PAD4 FP inh: 0; PME-1 primary: 2; Fam108B inh: -3

Results for CC1CCCCC12NC(=O)N(CC(=O)NCCc1c[nH]c3ccccc13)C2=O (configuration not stated) ?
LYPLA2 counter: 1; LYPLA1 counter: 0; PAD4 FP inh: 3; PME-1 primary: 3

What do the screens show for `Cc1ccccc1OCC(=O)NC(=S)Nc1cccc2cc(O)ccc12`?
GSTO1 inh: 5; LYPLA2 counter: -8; LYPLA1 counter: -8; PAD4 FP inh: -4; PME-1 primary: 28*; Fam108B inh: -1

How did Cc1[nH]c2ccccc2c1/C=N/Nc1ccc([N+](=O)[O-])cc1 do in these assays?
GSTO1 inh: -36; LYPLA2 counter: -15; LYPLA1 counter: -20; PAD4 FP inh: -22; PME-1 primary: 0; Fam108B inh: 17

Results for Cc1cc(NC(=O)CSc2nnc(-c3ccccc3Cl)o2)no1 ?
GSTO1 inh: 13; LYPLA2 counter: -7; LYPLA1 counter: -1; PAD4 FP inh: 5; PME-1 primary: -2; Fam108B inh: -2

What do the screens show for `COc1ccc2[nH]c(O)c(N=NC(=O)c3ccc(NS(=O)(=O)c4cccs4)cc3)c2c1`?
LYPLA2 counter: -4; LYPLA1 counter: -7; PAD4 FP inh: 4; PME-1 primary: 30*

What do the screens show for `COc1cccc2c1C(=O)c1ccc3ccccc3c1C2=O`?
GSTO1 inh: 10; LYPLA2 counter: 7; LYPLA1 counter: 5; PAD4 FP inh: -3; PME-1 primary: 5; Fam108B inh: 6

How did CCOC(=O)C1=C(COC(=O)c2sccc2C)NC(=O)NC1C (configuration not stated) do in these assays?
LYPLA2 counter: -4; LYPLA1 counter: 1; PAD4 FP inh: 4; PME-1 primary: 4

How did CCC(C)Oc1ccc(/C=C/c2[nH]c(=O)[nH]c(=O)c2[N+](=O)[O-])cc1OC (configuration not stated) do in these assays?
GSTO1 inh: 2; LYPLA2 counter: -3; LYPLA1 counter: 4; PAD4 FP inh: 1; PME-1 primary: -6; Fam108B inh: 2

Results for COc1cccc(CNC(=O)CCCc2cn(C)c3ccccc23)c1 ?
GSTO1 inh: -1; LYPLA2 counter: 4; LYPLA1 counter: 1; PAD4 FP inh: -2; PME-1 primary: 134*; Fam108B inh: -1

How did CC(=O)c1cccc(Nc2nc(-c3ccccc3)nc3ccccc23)c1 do in these assays?
GSTO1 inh: 0; LYPLA2 counter: -3; LYPLA1 counter: -4; PAD4 FP inh: -4; PME-1 primary: 0; Fam108B inh: 3
